The test system of the test is Plasmodium falciparum. Description: GSK_TCMDC: Inhibition of Plasmodium falciparum 3D7 in whole red blood cells, using parasite LDH activity as an index of growth. Test compounds present at 2uM. The format is functional.
`c1ccc([C@H]2CN3CCSC3=N2)cc1` [LEVAMISOLE]: the Inhibition is 93%.

Molecule `CCCN(CCC)CCCN(CCCN(CCC)CCC)c1cc(C)nc(Nc2ccc(Cl)cc2)n1.Cl` displayed an Inhibition of 100%.

For `Cl.O=S(=O)(NCCCN1CCOCC1)c1ccc2nccc(Nc3ccc(Oc4ccccc4)cc3)c2c1`, the Inhibition is recorded as 95%.

`CCN(CC)CCCC(C)Nc1c(-c2ccc(C)cc2)cnc2ccccc12` (stereo not given) gave an Inhibition of 85%.

With `C#CCOc1ccc(N2C(N)=NC(N)=NC2(C)C)cc1.Cl`, the Inhibition was 94%.

`CC(=O)Nc1cccc(-c2cnc(N)c3cc(-c4ccc5c(c4)OCO5)ccc23)c1` returned an Inhibition of 99%.

The molecule `COc1cccc(CNC(=O)c2cc(CNCc3ccccc3)ccc2-c2cccc(CNCc3ccc(-c4ccccc4)cc3)c2)c1.O=C(O)C(F)(F)F` returned an Inhibition of 95%.

Regarding `CN1CC=C(c2csc3ccc(NC(=O)Nc4ccc(-c5ccncc5)c5ccccc45)cc23)CC1`, the Inhibition came out at 93%.

`Cl.NC(=O)N1CCN(Cc2ccc(Br)cc2)CC1`: the Inhibition was 96%.

Turning to `COc1ccccc1C1CC(c2ccc(Br)cc2)=NN1C(=O)c1ccccc1` (stereo not given), the Inhibition worked out at 85%.

Molecule `COc1ccc(CCNC(C)Cc2ccc(C(=O)Nc3ccc(CC(C)NCCc4cccc(Cl)c4)cc3)cc2)cc1` (stereo not given) registered an Inhibition of 100%.

Take `CCCCC(=O)Nc1ccc(Nc2nc(C)cc(N3CCCC3)n2)cc1`: the Inhibition was 100%.

Take `COc1cc2c(cc1OC)C(c1ccc(Br)cc1)CN(C)CC2.Cl` (stereo not given): the Inhibition is given as 86%.

In turn, `O=C(/C=C/c1ccc(Cl)c(Cl)c1)NCCCCCN1CCC(NC(=O)c2cccc(Cl)c2)CC1` yielded an Inhibition of 98%.

The molecule `CCN(C(=O)c1ccc(NC(=O)c2cccs2)cc1)c1nc2c(C)cccc2s1` showed an Inhibition of 89%.

(Values after ChEMBL document CHEMBL1157539, “Thousands of chemical starting points for antimalarial lead identification” (Nature, 2010).)
